Data taken from ChEMBL document CHEMBL3988442, “University of Dundee, Small-Polar-MMV Screening Library” (2021).
About 13,000 (27%) of roughly 48,000 compounds showed an effect of 50% or more. The list shows a part of the results.

Each compound was assayed on Wolbachia pipientis (assay: Anti-Wolbachia Cell-Based Screen). Conditions: 5 µM.
Assay type: functional
Set-up: scale not given: in the data most compounds retested in dose-response had high values

SMILES	Percent Effect [%]
CCn1c(CC2CCN(C(=O)C3COCCO3)CC2)nn(C)c1=O (stereo unspecified)	-4.106
COc1ccc(CN(C(=O)C(C)SC)c2cnn(C)c2)c(OC)c1 (stereo unspecified)	-2.56
Cc1c(CS(C)(=O)=O)cccc1NCC1CCCCC1	1.975
c1ccc(-c2nc(CN3CCCC3Cn3cncn3)cs2)cc1 (stereo unspecified)	-3.695
Cc1ccc(O)c(C(=O)NCCS(=O)(=O)Cc2ccccc2)c1	0.3485
CNS(=O)(=O)CC1CCCN1C(=O)c1ccc(C)c(C)c1 (stereo unspecified)	1.148
CCC[C@@H]1CN(C(=O)c2cc(-c3cccs3)n(C)n2)C[C@H]1N(C)C	95.7
CCOC1CCN(C(=O)NCc2ccc(C(=O)N(C)C(C)C)cc2)CC1	-14.18
O=C1CC[C@H]2CN(c3ncccc3F)CC[C@H]2N1CCc1ccccc1	4.939
CCOC(=O)[C@]12CCCN(Cc3nccs3)C[C@H]1CN(CC(C)C)C2.O=C(O)C(F)(F)F.O=C(O)C(F)(F)F	11.11
Cc1cc(C(=O)NCC2COCc3c(C)nnn3C2)no1 (stereo unspecified)	-12.47
Cc1ccc(S(C)(=O)=O)cc1C(=O)N1CCCC(n2cncn2)C1 (stereo unspecified)	123.8
Cc1ccc(CN(c2cc(C)nc3nc(C(F)(F)F)nn23)C2CC2)cc1	24.27
CN(Cc1ccccc1)C(=O)CCN1C[C@H](C2CC2)[C@@H](N(C)C)C1	117.2
Cc1ncsc1C(=O)N1CCC(O)(CN2CCc3ccccc3C2)C1 (stereo unspecified)	69.3
COc1ccc2c(c1)OCC(Cc1cc(C(=O)N3CCCC3)ccn1)C2 (stereo unspecified)	87.9
COc1cccc(C(=O)N2CCCC(C(=O)CCc3ccccc3)C2)c1 (stereo unspecified)	-1.62
Cc1cnn(CC2CCCN2c2nn3cc(C)nc3s2)c1 (stereo unspecified)	9.552
Cc1nc(CN2C(=O)C[C@@H]3[C@@H]2CCN3CC2CCOCC2)cs1.O=C(O)C(F)(F)F	145.4
Cc1cnc(NCc2ccc(S(=O)(=O)N(C)C(C)C)cc2)nc1C	-3.312
COc1ccc2cc(CN(C)C(C)c3nc(C4CC4)no3)ccc2c1 (stereo unspecified)	6.729
O=C1NCCCCC1Sc1ccccc1F (stereo unspecified)	86.32

SMILES	Percent Effect [%]
COCCN(CCC#N)S(=O)(=O)c1ccc(F)cc1Cl	-17.33
O=c1[nH]c(N2CC(O)C2)nc2c1cnn2-c1ccccc1	21.25
O=C(NCc1c(F)cccc1F)C1CN(C(=O)c2cnccn2)C1	-2.814
COC(C(=O)NC1CCN(S(C)(=O)=O)CC1)c1ccccc1 (stereo unspecified)	12.34
CCc1ncnc2c1CCN(S(=O)(=O)c1ccccc1)CC2	113.2
Cn1cc(CCCNS(=O)(=O)N2CCCC2c2ccco2)cn1 (stereo unspecified)	-2.203
NC(=O)c1ccc(N2CCCCC2)c(NC(=O)c2cc(F)ccc2F)c1	-3.666
O=C(NCCc1ccccn1)[C@@H]1CC[C@@H]2[C@@H](CCN2Cc2ccoc2)O1.O=C(O)C(F)(F)F.O=C(O)C(F)(F)F	100.1
Nc1ncccc1CN1C[C@@H](C(=O)O)[C@H](c2cccc(F)c2)C1	-4.464
Cc1nn(C)c2nc(N3CCC(C(O)c4nccn4C)CC3)sc12 (stereo unspecified)	-3.971
NC(=O)CCn1cc(CNCCCc2ccccc2O)c2ccccc21	15.24
CCc1cnc(N)nc1N1CCCC2(CCOCC2)C1	7.215
CSCCC(=O)N1CCCC1c1ccsc1 (stereo unspecified)	-16.09
Cc1nc(C)c(CN2CCOC[C@H](Oc3ccc(S(C)(=O)=O)cc3)C2)s1	-11.23
Cl.Cl.Cl.c1cnc(NCc2cncc3c2CCN(Cc2cccnc2)C3)nc1	11.16
Cn1cnc2c1C(COCC1CCOCC1)CN(C(=O)c1ccco1)C2.O=C(O)C(F)(F)F (stereo unspecified)	-6.702
O=C(NCCc1ccn(-c2ccccc2)n1)N1CCC1	5.708
CCOCC(O)CN1CCN(C(=O)c2ccncc2)CC1 (stereo unspecified)	2.226
O=C(c1cc[nH]n1)N1CCc2ncnc(NCc3ccccn3)c2CC1	-6.382
CCCC(O)CNc1cncc(Br)c1 (stereo unspecified)	-5
Cc1nnc(N2C[C@H]3OCC[C@H]3[C@H](C(=O)NCC3CC3)C2)s1.O=C(O)C(F)(F)F	-6.656
CC(C)c1cc(NC(=O)CN2CCC(C(N)=O)CC2)on1	115.1

SMILES	Percent Effect [%]
O=C(NCCNc1ncccn1)Nc1cc(C(F)(F)F)c[nH]c1=O	-3.235
CC(NC(=O)c1cccs1)C(=O)NS(=O)(=O)c1cccc(C#N)c1 (stereo unspecified)	3.018
Cc1csc(N2CCN(CC(=O)Nc3nncs3)CC2C)n1 (stereo unspecified)	1.073
COc1ccc(N2CCC(N(C)C(C)C(=O)N(C)C)CC2)cc1 (stereo unspecified)	7.179
Cn1c(CS(=O)(=O)Cc2cccc(Cl)c2)cc(=O)n(C)c1=O	7.085
CC(=O)Nc1ccc2c(c1)C1(CCOCC1)C(=O)N2c1ccsc1	7.168
CC(C)CS(=O)(=O)N1CCC2(CN(c3cccc(F)c3)C(=O)CN2C)C1.O=C(O)C(F)(F)F (stereo unspecified)	10.41
COc1cccc(CC(=O)N2CCN(C)c3ncccc3C2)c1.O=C(O)C(F)(F)F	-8.872
CN(C)CCN1CC(C(=O)NCc2cccc(-n3cccn3)c2)CC1=O (stereo unspecified)	7.096
CC(C)N(Cc1cccnc1)C(=O)CCSc1ccc(C#N)cc1	-11.64
NC(=O)c1cc2c(nc1CCOCc1ccccc1)CCC2	91.73
CN(Cc1cnn(C)c1)C(=O)NC1CCS(=O)(=O)C1 (stereo unspecified)	-13.78
Cc1noc(C)c1C1CCCN1C(=O)CN1C(=O)OC(C)(C)C1=O (stereo unspecified)	87.43
CCC(NC(=O)c1cccc2cc[nH]c12)C(=O)N1CCOCC1 (stereo unspecified)	1.714
CN(CCCNS(=O)(=O)N1CCC2(CC1)OCCO2)c1ccccc1	15.24
Cc1noc(C)c1CCC(=O)N[C@@H]1CCC[C@@H](Oc2cccnc2)[C@@H]1O	114.3
CCc1c(C)[nH]c(C(C)(N)CC)nc1=O.Cl (stereo unspecified)	22.39
Cc1csc(CN(C)CCOc2ccccc2)n1	-0.03273
COCC1(Nc2nc(C)nc3c2cnn3C)CCCC1	115.3
CC1(C)CN(CC(O)C(C)(C)C)C(=O)CN(C(=O)c2ccccc2)C1 (stereo unspecified)	117.8
CCC(=O)N1CCCCC1c1nc(O)c2c(n1)CN(S(C)(=O)=O)CC2 (stereo unspecified)	103.7
CCN1CCN(C[C@@H]2CN(c3ncccc3F)C[C@@H]2CO)CC1	10.53

SMILES	Percent Effect [%]
COc1cc(CCO)c(OC)c2c1OCO2	-4.361
Cc1ccc(CN2CC[C@@H](N(C)C(C)C)[C@@H]2Cc2ccccc2)o1	-15.45
COCc1nc(N(C)C/C=C/c2ccccc2)c2cnn(C)c2n1	-13.22
CN(Cc1cccc(F)c1)C1CCN(CCc2ccccn2)CC1	5.619
CC(=O)N1CCCN(C(=O)c2cnc3n[nH]c(C)c3c2)CC1	0.885
CCCc1nc(CN2CCN(CC(O)c3ccccc3)CC2)no1 (stereo unspecified)	-2.88
CN(C(=O)c1cccc(C(=O)NS(C)(=O)=O)c1)c1ccccc1	-9.633
NC(=O)C1CCN(C(=O)c2cccn2Cc2cccs2)C1 (stereo unspecified)	92.97
Cc1nc(CNC(C(=O)N2CCOCC2)C(C)C)oc1C (stereo unspecified)	-5.352
Cn1cccc1C(=O)NCc1cn2c(n1)CN(Cc1ccccn1)CC2.O=C(O)C(F)(F)F.O=C(O)C(F)(F)F	-5.455
Cn1nccc1C(=O)N1CCOC(Cc2ccc(F)cc2)C1 (stereo unspecified)	-2.544
CCCS(=O)(=O)N1CCC2(CC1)CC(N1CCCC1)c1ccccc12.O=C(O)C(F)(F)F (stereo unspecified)	11.6
CC(C)CC(=O)N1CCCn2cnc(CN3CCCC3=O)c2C1	1.077
Cc1ccccc1OCCCNC(=O)C1(C)CC(=O)N2C=CC=CC2=N1 (stereo unspecified)	112.8
Cc1nc(CNC(=O)C(C)(C)c2ccc(F)cc2)no1	7.656
COCCN1CCN(C(=O)NC2CC2)Cc2ccc(C)nc21.O=C(O)C(F)(F)F	-6.778
O=C(CCNCc1cc(O)c2cc(F)ccc2n1)N1CCCC1	24.8
Cc1ccc2c(c1)N(C(=O)c1c[nH]c(C)cc1=O)CC(C)O2 (stereo unspecified)	67.22
Fc1cnc(N2CC[C@@H]3O[C@H](COCc4ccccn4)CC[C@@H]32)nc1.O=C(O)C(F)(F)F.O=C(O)C(F)(F)F	-8.752
CCC(Nc1nc(C)nc2onc(C)c12)c1nc(C)c(C)s1 (stereo unspecified)	99.23
NC(=O)C(Cc1ccccc1)NS(=O)(=O)Cc1ccccc1F (stereo unspecified)	-4.164
CC(=O)NC1CCCN(C(=O)NCc2cccnc2)C1 (stereo unspecified)	121

SMILES	Percent Effect [%]
CCc1nc(CC(=O)N2CCCC2Cn2cccn2)cs1 (stereo unspecified)	-8.177
O=C(NCc1ccc(F)cc1)NCC(O)(c1cccs1)C1CC1 (stereo unspecified)	0.4051
CCc1nc2c(c(N(C)Cc3nncn3CCOC)n1)CCNCC2	0.734
Cc1ccsc1C(=O)N1C[C@@H](C(=O)O)[C@H](C(C)C)C1	117.1
OCCNc1cc(N2CCN(Cc3ccccc3)C(CCO)C2)ncn1 (stereo unspecified)	0.1628
Cc1cc(NCCc2nnc(N)s2)nc(-c2ccccc2)n1	97.75
COc1ccc(-c2n[nH]c(C)c2CC(=O)N2CCOCC2)cc1	82.2
NS(=O)(=O)c1cc(C(=O)N2CCCC(n3ccnc3)C2)cs1 (stereo unspecified)	104.4
COc1ccc(C2CCCN2C(=O)NCCNc2ncccn2)cc1 (stereo unspecified)	-12.53
Cc1oncc1C(=O)N1CC[C@H]2[C@@H]1CCC(=O)N2c1cccnc1.O=C(O)C(F)(F)F	-37.57
CCn1cc(NC(=O)C2CCN(Cc3nc(C(C)C)no3)CC2)cn1	89.67
Cc1cc(CN2C[C@H](OCC3CCOCC3)[C@H]3COC[C@H]32)oc1C.O=C(O)C(F)(F)F	99
CS(=O)(=O)N1CCC(Oc2ccc(C(=O)N3CCSCC3)cc2Cl)CC1	7.501
COc1cccc(-c2ccc3nc(C4CCN(C(C)=O)CC4)nn3c2)c1	108.3
CNC(=O)CC1CC2(CCNCC2)c2cc(F)ccc21 (stereo unspecified)	95.41
COc1cccc(OC2CN(C(=O)c3ccnc(OC)c3)C2)c1	6.103
Cn1cc(CCNC(=O)N2CCCC(c3nncn3C)C2)cn1 (stereo unspecified)	107
CCC(CO)N(Cc1ccsc1)Cc1c(C)nn(C)c1Cl (stereo unspecified)	83.51
